Values without a mark were called inactive. Inconclusive results are not listed. Active and inactive are the calls of the source. Unless noted, calls come from the whole dose curve.

Here are results for eleven compounds from PubChem BioAssay (Tox21).

Assay [1] has as its target Gonadotropin-releasing hormone receptor (Homo sapiens) (UniProt P30968). Nature of the assay: Human gonadotropin-releasing hormone receptor (GnRHR) small molecule agonists, calcium flux assay in GnRHR-HEK293 cells (AID 1920063). Note: nearly all actives have a fitted effect of over 35% in size. A digest of the protocol: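 Tox21-format agonist screen using human GnRHR-expressing HEK293 cells and a fluorescent calcium dye; kinetic 3-min fluorescence reading after compound addition, 15-point concentration series run in triplicate.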

Assay [2] has as its target KiSS-1 receptor (Homo sapiens) (UniProt Q969F8). In words: Human kisspeptin (KISS1R) small molecule agonists, calcium flux assay in KISS1R-HEK293 cells (AID 1920064; active = well fitted activation curve with a large enough effect in the repeat runs). A digest of the protocol:
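Intracellular calcium mobilization in KISS1R-HEK293 cells was recorded by fluorescence (Ex/Em 480/540) for 3 min following compound addition to cells pre-loaded 1 h with calcium dye.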

Assay [3] is described as follows: p53 small molecule agonists, cell-based qHTS assay with human liver microsomes (AID 1963577).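 Note: p53 response element beta-lactamase reporter cells with liver microsomes plus NADPH.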 The essentials:
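Metabolically competent format: test substances, human liver microsomes and NADPH (both 0.5 mg/mL final) incubated with p53RE-bla cells 16 h at 37 C. Beta-lactamase reporter signal then quantified by fluorescence.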

A short description of assay [4]: p53 small molecule agonists, cell-based qHTS assay with rat liver microsomes (AID 1963578). The essentials:
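Each plate received p53RE-bla cells, then compound, then rat liver microsomes and NADPH (both 0.5 mg/mL final). Plates were held 16 h at 37 C, and beta-lactamase activity was detected with LiveBLAzer over 2 h.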

Assay [5] can be described thus: p53 small molecule agonists, cell-based qHTS assay with human liver microsomes: qHTS cell viability counter screen (AID 1963579). Note: nearly all actives have a fitted effect of over 45% in size. A digest of the protocol: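 Tox21 library compounds, delivered from DMSO stocks, were tested on p53RE-bla cells together with 0.5 mg/mL human liver microsomes and 0.5 mg/mL NADPH (final) over 16 h at 37 C; CellTiter-Glo luminescence served as the cytotoxicity measure.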

Assay [6] can be described thus: p53 small molecule agonists, cell-based qHTS assay with rat liver microsomes: qHTS cell viability counter screen (AID 1963580). Note: nearly all actives have a fitted effect of over 45% in size. The essentials:
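p53RE-bla HCT-116 cells were exposed 16 h at 37 C to compounds with rat liver microsomes (0.5 mg/mL) and NADPH (0.5 mg/mL). Viability was measured in the same wells as ATP content by CellTiter-Glo luminescence.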

A short description of assay [7]: p53 small molecule agonists, cell-based qHTS assay: qHTS cell viability counter screen (AID 1963581). Note: nearly all actives have a fitted effect of over 45% in size. A digest of the protocol: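 Compounds are pinned onto HCT-116 p53RE-bla cells and left 16 h at 37 C. Following the reporter FRET read, ATP is quantified by CellTiter-Glo luminescence after 30 min at room temperature.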
The nature of assay [8]: p53 small molecule agonists, cell-based qHTS assay (AID 1963582; active = well fitted activation curve with a large enough effect in the signal ratio in the repeat runs, not every such curve was filed as active; the % refers to the signal ratio). The essentials:
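Agonist activity was scored from beta-lactamase FRET fluorescence in p53RE-bla cells treated 16 h at 37 C with compounds in DMSO, substrate incubation being 2 h at room temperature.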

Assay [9] concerns the target 5-hydroxytryptamine receptor 2A (Homo sapiens) (UniProt P28223). In words: 5-hydroxytryptamine receptor 2A (HTR2A) small molecule agonists, cell-based qHTS assay (AID 1963587). Note: nearly all actives have a fitted effect of over 30% in size. The essentials: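 CHO cells stably expressing human HTR2A, plated 18 h, loaded with calcium dye 1 h at 37 C. Agonist mode: compounds added and intracellular calcium fluorescence recorded kinetically for 2 min at 1 sec intervals.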

Assay [10] addresses Muscarinic acetylcholine receptor M1 (Homo sapiens) (UniProt P11229). Nature of the assay: Cholinergic receptor muscarinic 1 (CHRM1) small molecule antagonists, cell-based qHTS assay (AID 1963588). Note: nearly all actives have a fitted effect of over 40% in size. Note: potency is the fitted concentration of half-maximal effect. A digest of the protocol: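 CHRM1-CHO calcium-flux assay, antagonist mode. Cells were seeded 18 h, dye-loaded 1 h at 37 C and given compound for 5 min at RT, then acetylcholine was added at 50nM. FDSS fluorescence was read 3 min; 15 concentrations, three runs.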

Assay [11] shares this target. Nature of the assay: Cholinergic receptor muscarinic 1 (CHRM1) small molecule agonists, cell-based qHTS assay (AID 1963589). Note: nearly all actives have a fitted effect of over 35% in size. A digest of the protocol: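 Stable CHRM1-CHO cells (human receptor) were incubated 18 h, dye-loaded for 1 h at 37 C and exposed to test compounds for agonist activity, with calcium-dependent fluorescence followed kinetically.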
For assay [12], the target named is D(2) dopamine receptor (Homo sapiens) (UniProt P14416). In words: Dopamine D2 receptor (DRD2) small molecule agonists, cell-based qHTS assay (AID 1963594). Note: nearly all actives have a fitted effect of over 35% in size. Note: potency is the fitted concentration of half-maximal effect. The essentials:
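HEK293 cells stably expressing human DRD2, pre-treated with PDE inhibitor Ro20-1724 (0.1 mM final) and compound 10 min at room temperature, then stimulated with NKH477 (200nM […]) for 30 min. cAMP read by HTRF (665/620 nm).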

The target is the same in assay [13]. Nature of the assay: Dopamine D2 receptor (DRD2) small molecule antagonists, cell-based qHTS assay (AID 1963595; active = well fitted inhibition curve with a large enough effect in the signal ratio in the repeat runs, with a control signal flat; the % refers to the signal ratio; note: potency is the fitted concentration of half-maximal effect). The essentials: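 Readout: HTRF cAMP, cAMP-d2 competing with cellular cAMP for anti-cAMP cryptate, read after 1 h. Cells: DRD2-HEK293. Conditions: 0.1 mM Ro20-1724, 12 nM quinpirole, 200 nM NKH477, 30 min RT.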
The nature of assay [14]: G protein-coupled receptor (GPCR) small molecule agonists, calcium flux assay: HEK293 wild type cell line counter screen (AID 1920065). The essentials: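 In this agonist-mode screen, ATP is the positive control and DMSO the vehicle. Cells grow 18 h before a 1 h dye incubation at 37 C; signal is taken at Ex/Em 480/540 over 3 min.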
Assay [15] has as its target Beta-2 adrenergic receptor (Homo sapiens) (UniProt P07550). In words: Adrenergic beta2 receptor (ADRB2) small molecule antagonists, cell-based qHTS assay (AID 1963592). Note: series mostly up to about 92 µM; nearly all actives have a fitted effect of over 50% in size. A digest of the protocol: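 Cells (CHO, stable ADRB2 overexpression) incubated 18-20hr at 37C; compounds added from DMSO; agonist mix (1nM isoproterenol, 100uM IBMX, 25uM Ro-20-1724) added; 0.5hr RT; d2-cAMP and anti-cAMP-cryptate added; 1hr RT; 665/615 nm read.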

Assay [16] deals with 5-hydroxytryptamine receptor 2A (Homo sapiens) (UniProt P28223). Nature of the assay: 5-hydroxytryptamine receptor 2A (HTR2A) small molecule antagonists, cell-based qHTS assay (AID 1963586). Note: nearly all actives have a fitted effect of over 45% in size. A digest of the protocol: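 Antagonist-mode intracellular calcium assay: DOI (4 nM) added after 5 min compound pre-incubation at room temperature to dye-loaded HTR2A-CHO cells. Fluorescence followed for 3 min, sampled every second.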
Sequence of 5-hydroxytryptamine receptor 2A (Homo sapiens) (P28223 whole entry, looked up): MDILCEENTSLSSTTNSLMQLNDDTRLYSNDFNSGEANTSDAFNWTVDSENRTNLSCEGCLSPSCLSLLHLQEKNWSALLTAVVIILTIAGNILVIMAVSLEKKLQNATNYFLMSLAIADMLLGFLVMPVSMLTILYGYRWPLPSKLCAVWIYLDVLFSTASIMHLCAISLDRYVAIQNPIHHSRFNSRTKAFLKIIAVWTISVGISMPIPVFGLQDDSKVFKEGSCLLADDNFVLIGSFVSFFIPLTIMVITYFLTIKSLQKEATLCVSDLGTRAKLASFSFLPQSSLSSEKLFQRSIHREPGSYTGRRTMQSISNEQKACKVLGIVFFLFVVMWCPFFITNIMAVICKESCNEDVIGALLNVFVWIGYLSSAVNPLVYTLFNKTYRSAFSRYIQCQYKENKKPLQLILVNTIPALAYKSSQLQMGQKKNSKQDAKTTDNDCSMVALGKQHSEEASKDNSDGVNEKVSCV

Assay [17] is described as follows: cAMP Responsive Elements (CRE) small molecule agonists, cell-based qHTS assay (AID 1963590). A digest of the protocol:
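FRET-based beta-lactamase readout (LiveBLAzer B/G, 2 h RT) quantified CRE activation in HEK 293T CRE-bla cells after 3 h treatment with DMSO-dissolved compounds.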

A short description of assay [18]: cAMP Responsive Elements (CRE) small molecule antagonists, cell-based qHTS assay (AID 1963591; active = well fitted inhibition curve with a large enough effect in the signal ratio in the repeat runs, not every such curve was filed as active; the % refers to the signal ratio). A digest of the protocol: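 qHTS in CRE-bla HEK 293T cells: compound in DMSO, then 0.25 uM NKH477 (final), 3 h at 37 °C/5% CO2; beta-lactamase FRET read-out after 2 h substrate incubation.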
Assay [19] has as its target Beta-2 adrenergic receptor (Homo sapiens) (UniProt P07550). Nature of the assay: Adrenergic beta2 receptor (ADRB2) small molecule agonists, cell-based qHTS assay (AID 1963593).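 Note: CHO cells stably overexpressing human ADRB2.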 A digest of the protocol:
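CHO cells stably over-expressing ADRB2 were plated overnight at 37C, then dosed with compounds plus a stimulation mix containing 100uM IBMX and 25uM Ro-20-1724 for 0.5hr at room temperature. cAMP was measured by HTRF competition, 1hr.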
% is set by controls: 0 for no effect and ±100 for the full control effect.

Sequence of Beta-2 adrenergic receptor (Homo sapiens) (P07550 whole entry, looked up): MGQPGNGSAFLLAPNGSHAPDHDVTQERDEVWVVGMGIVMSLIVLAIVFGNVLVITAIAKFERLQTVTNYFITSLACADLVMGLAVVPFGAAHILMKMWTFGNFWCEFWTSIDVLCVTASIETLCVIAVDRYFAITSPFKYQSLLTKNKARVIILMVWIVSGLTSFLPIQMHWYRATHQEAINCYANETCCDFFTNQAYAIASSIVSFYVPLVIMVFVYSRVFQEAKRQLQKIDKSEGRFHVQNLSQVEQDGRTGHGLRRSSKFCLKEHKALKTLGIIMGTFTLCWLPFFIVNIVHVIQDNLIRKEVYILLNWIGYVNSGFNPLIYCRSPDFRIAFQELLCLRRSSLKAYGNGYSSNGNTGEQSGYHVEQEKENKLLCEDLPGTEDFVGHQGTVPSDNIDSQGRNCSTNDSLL
Sequence of Gonadotropin-releasing hormone receptor (Homo sapiens) (P30968 whole entry, looked up): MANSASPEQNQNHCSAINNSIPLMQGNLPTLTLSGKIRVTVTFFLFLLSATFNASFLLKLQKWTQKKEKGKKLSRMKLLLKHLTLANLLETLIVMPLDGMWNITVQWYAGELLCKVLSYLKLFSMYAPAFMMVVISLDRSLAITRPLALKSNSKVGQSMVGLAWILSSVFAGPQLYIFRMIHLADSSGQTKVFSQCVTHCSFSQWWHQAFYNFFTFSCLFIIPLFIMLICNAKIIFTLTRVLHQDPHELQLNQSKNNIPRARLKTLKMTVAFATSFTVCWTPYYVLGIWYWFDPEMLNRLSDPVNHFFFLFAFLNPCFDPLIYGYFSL
Sequence of Muscarinic acetylcholine receptor M1 (Homo sapiens) (P11229 whole entry, looked up): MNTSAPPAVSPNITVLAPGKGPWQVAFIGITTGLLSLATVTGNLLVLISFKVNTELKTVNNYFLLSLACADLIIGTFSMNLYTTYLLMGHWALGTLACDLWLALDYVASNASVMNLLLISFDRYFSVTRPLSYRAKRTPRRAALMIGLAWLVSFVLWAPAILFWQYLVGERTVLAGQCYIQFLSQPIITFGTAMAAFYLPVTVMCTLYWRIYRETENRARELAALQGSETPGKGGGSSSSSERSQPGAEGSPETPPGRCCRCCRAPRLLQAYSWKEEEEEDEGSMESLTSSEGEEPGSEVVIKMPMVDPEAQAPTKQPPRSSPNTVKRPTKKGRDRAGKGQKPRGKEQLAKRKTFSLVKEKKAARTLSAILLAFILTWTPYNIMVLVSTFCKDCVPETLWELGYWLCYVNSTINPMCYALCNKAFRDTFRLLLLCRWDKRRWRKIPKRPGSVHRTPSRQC
Sequence of KiSS-1 receptor (Homo sapiens) (Q969F8 whole entry, looked up): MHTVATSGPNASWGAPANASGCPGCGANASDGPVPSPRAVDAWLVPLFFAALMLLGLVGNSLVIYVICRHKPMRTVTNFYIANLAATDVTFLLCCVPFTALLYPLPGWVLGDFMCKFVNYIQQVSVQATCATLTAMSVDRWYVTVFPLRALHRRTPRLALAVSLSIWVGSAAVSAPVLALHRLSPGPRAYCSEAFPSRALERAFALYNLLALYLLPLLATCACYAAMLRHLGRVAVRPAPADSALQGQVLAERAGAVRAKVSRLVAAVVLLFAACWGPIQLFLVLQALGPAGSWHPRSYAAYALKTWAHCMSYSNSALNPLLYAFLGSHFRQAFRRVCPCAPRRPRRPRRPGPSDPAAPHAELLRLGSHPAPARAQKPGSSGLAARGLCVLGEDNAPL
Sequence of D(2) dopamine receptor (Homo sapiens) (P14416 whole entry, looked up): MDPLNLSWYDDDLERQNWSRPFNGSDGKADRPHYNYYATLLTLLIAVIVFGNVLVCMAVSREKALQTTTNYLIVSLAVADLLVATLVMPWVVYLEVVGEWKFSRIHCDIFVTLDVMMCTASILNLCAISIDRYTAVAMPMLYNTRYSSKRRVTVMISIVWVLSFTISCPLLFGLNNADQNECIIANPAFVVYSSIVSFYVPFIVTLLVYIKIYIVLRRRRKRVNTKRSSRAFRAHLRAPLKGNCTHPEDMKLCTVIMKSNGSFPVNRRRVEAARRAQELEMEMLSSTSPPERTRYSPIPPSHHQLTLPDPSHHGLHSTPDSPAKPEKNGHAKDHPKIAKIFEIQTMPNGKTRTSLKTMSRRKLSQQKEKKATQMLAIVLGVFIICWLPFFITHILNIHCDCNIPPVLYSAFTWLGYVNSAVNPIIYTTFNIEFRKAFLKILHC

As for `CN1CCN(CCCN2c3ccccc3Sc3ccc(S(=O)(=O)N(C)C)cc32)CC1`, the Potency entry in assay [1], in [2], in assay [3], in assay [4], in assay [5] and in assay [6] was “inactive” throughout. Further, the Potency result in assay [7], in assay [8], in assay [9], in assay [11] and in [12] was “inactive” each time. Also, the Potency in assay [10] was 5.16 µM (active); in assay [13], 47.3 nM (active).

Regarding `CC(C)c1c(C(=O)Nc2ccccc2)c(-c2ccccc2)c(-c2ccc(F)cc2)n1CC[C@@H](O)C[C@@H](O)CC(=O)O`, the Potency entry in [1], in [2], in [14], in assay [7], in assay [15] and in assay [12] was “inactive” in each case. Also, the Potency entry in assay [13] is “inactive”.

On to `O=C(O)CCn1c2c(c3ccccc31)C[C@H](NS(=O)(=O)c1ccc(F)cc1)CC2`, for which the Potency entry in assay [1], in assay [2], in assay [14], in [16], in assay [9] and in [10] was “inactive” each time. In addition, the Potency result in assay [11], in assay [17], in assay [15], in [12] and in assay [13] was “inactive” in each case.

For `O=C(CCCN1CCC(O)(c2ccc(Cl)cc2)CC1)c1ccc(F)cc1`, the Potency entry in [1], in assay [2], in [14], in [7], in assay [8] and in [17] was “inactive” in each case. In addition, the Potency result in assay [18], in [15] and in [19] was “inactive” each time.

On to `CCCCCCCCCO`, for which the Potency result in assay [1], in assay [2], in [14], in assay [8], in assay [16] and in assay [9] was “inactive” throughout. In addition, the Potency entry in assay [10], in assay [11], in assay [17], in [18], in [15] and in assay [19] was “inactive” throughout. For the same compound, the Potency in assay [12] is 43.3 µM (active).

As to `O=C(O)c1cn(C2CC2)c2cc(N3CCNCC3)c(F)cc2c1=O`, the Potency entry in [1], in assay [2], in assay [14], in [7], in assay [17] and in assay [18] was “inactive” each time. Also, the Potency result in assay [12] and in assay [13] was “inactive” throughout.

Take `Clc1ccccc1CN1CCc2sccc2C1`: the Potency entry in assay [1], in [2], in assay [14], in assay [17], in [15] and in assay [19] was “inactive” in each case. Moreover, the Potency result in assay [12] and in [13] was “inactive” throughout.

`CNCCCN1c2ccccc2CCc2ccccc21`: the Potency result in assay [1], in [2], in assay [14], in [8], in assay [17] and in [18] was “inactive” in each case.

Take `NCCCC(O)(P(=O)(O)O)P(=O)(O)O`: the Potency entry in assay [1], in [2], in assay [14], in [7], in [8] and in [17] was “inactive” each time. The Potency result in assay [18], in assay [15], in assay [19], in assay [12] and in [13] was “inactive” each time.

Consider `CN1CCN(C2=Nc3cc(Cl)ccc3Nc3ccccc32)CC1`, for which the Potency result in assay [1], in assay [2], in assay [14], in [7], in [17] and in assay [18] was “inactive” in each case. Moreover, the Potency entry in assay [15] is “inactive”.

As for `N[C@@H](Cc1ccc(O)cc1)C(=O)O`, in assay [1], the activity change is -0.862% [at 5.22 µM, hits give high values]. Further, the activation in assay [2] is 0.301% [at 6.97 µM]; in assay [14], 1.73% [at 5.23 µM]; in assay [9], 0.614% [at 7.02 µM]; in assay [17] it was -0.513% [at 8.39 µM]; in assay [19], 15.9% [at 8.39 µM]. Besides, the activity change, negative = cytotoxicity in assay [7] was 14.2% [at 5.99 µM]. In addition, in assay [16], the activity, negative = inhibition was 17.7% [at 5.62 µM]. Further, the figures for the activity change, negative = inhibition in [18], in assay [15] and in assay [13] were 0.559% [at 8.39 µM], -0.134% [at 8.39 µM] and 0.318% [at 8.38 µM], respectively.
